# This is part of a sample that, as a whole, favours compounds with a hit. Of some 83,000 tested, about 20% had one in any assay.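 Values shown are percent growth following 48 h exposure of cells in 96-well plates to a single concentration of compound; below 10 was considered active.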 Values without a mark were called inactive. Calls of active or inactive are those of the source.
# Columns and labels:
# Test in all cases: NCI-60 one-dose screen, 48 h (100 = growth as untreated, 0 = no growth, -100 = all killed)
# Conditions in all cases: 10 µM unless noted
# T-47D breast = test system: T-47D breast
# BT-549 breast = test system: BT-549 breast
# MDA-MB-435 melanoma = test system: MDA-MB-435 melanoma
# MCF7 breast = test system: MCF7 breast
# HCT-116 colon = test system: HCT-116 colon
# HCC-2998 colon = test system: HCC-2998 colon
# KM12 colon = test system: KM12 colon
# SW-620 colon = test system: SW-620 colon
SMILES,growth (T-47D breast),growth (BT-549 breast),growth (MDA-MB-435 melanoma),growth (MCF7 breast),growth (HCT-116 colon),growth (HCC-2998 colon),growth (KM12 colon),growth (SW-620 colon)
C[Si](C)(C)Cc1ccccc1,113%,110%,113%,105%,107%,114%,108%,–
CN1CCN(c2nc(-c3csc(-c4cccs4)n3)cc3ccccc23)CC1,52.1%,70.4%,–,40.8%,46.7%,-38.2% (active),5.42% (active),9.06% (active)
COC1=C(Br)C(=O)C(OC)=C(Br)C1=O,106%,95.9%,105%,83%,90.1%,114%,101%,–
Cc1cc(Nc2ccc(F)cc2)nc(N2CCN(c3ccnc4cc(Cl)ccc34)CC2)n1,10.8%,47.5%,–,9.35% (active),4.86% (active),25.8%,21.6%,23.1%
CCCC(=O)N1CCCCC1CC (stereo not drawn),110%,100%,–,103%,116%,115%,108%,93.8%
Cn1cc(-c2csc(-c3c[nH]c4ccccc34)n2)c2cccnc21,27.2%,49.6%,-13.9% (active),13.6%,30.5%,33.2%,32.5%,–
O=C(CCCCCn1c2ccccc2c2c3c(c4c5ccccc5[nH]c4c21)C(=O)N(O)C3=O)N1CCOCC1,23.6%,60.3%,54.9%,15.7%,24.3%,18.8%,47.6%,–
Cn1cc(-c2csc(-c3cn(CCN)c4ccc(Br)cc34)n2)c2cccnc21,45.5%,93.2%,91.1%,20.9%,58.7%,97.9%,71.8%,–
CC(C)=CCC[C@](C)(O)[C@H]1CC[C@]2(C)[C@@H]1CC[C@@H]1[C@@]3(C)C/C(=C/c4ccc(Br)cc4)C(=O)C(C)(C)[C@@H]3CC[C@]12C,64.3%,95.4%,95.3%,82.2%,66.5%,92%,94.9%,–
CC(=O)Nc1cc(F)cc(C(F)(F)F)c1Cl,96.7%,95.8%,–,91.5%,94.1%,98.4%,96.3%,95.2%
CCc1nnc(NC(=O)c2ccoc2COc2ccccc2)s1,45.7%,51.2%,–,24%,30.6%,69%,31.6%,24%
COc1cc(-c2cc3ncccc3c3[nH]c(=O)c4cccnc4c23)cc(OC)c1OC,37.5%,49.1%,-26.2% (active),17.3%,17.8%,48.5%,30.7%,–
O=C(/C=C\c1ccc2c(c1)OCO2)/C=C/c1ccc2c(c1)OCO2,75.6%,67.2%,17%,13.2%,-12.5% (active),41.4%,8.55% (active),–
NC(=O)[C@@H]1CC2CCC1C2 (stereo partly drawn),113%,94.2%,–,103%,101%,121%,102%,94%
O=C1Nc2ccccc2/C1=C/c1cn(CCCn2c3ccccc3c(=O)c3ccccc32)c2ccccc12,74.1%,84.6%,94.6%,47.3%,87%,96.3%,88.3%,–
COc1cc2nc(Cl)nc(Nc3cccc(C(=O)/C=C/c4ccccc4)c3)c2cc1OC,68.8%,62.9%,36.5%,12.3%,-52.1% (active),57.4%,9.13% (active),–
Cc1cc(N2CCCCC2)nc(N(CCNc2ccnc3cc(Cl)ccc23)Cc2ccco2)n1,-29.3% (active),42.4%,32.8%,10.7%,2.13% (active),92.6%,31.9%,–
Cn1cc(-c2nc(-c3c[nH]c4ncccc34)cs2)c2cc(Br)ccc21,84%,99.8%,79.8%,35.3%,64.4%,99.8%,62.5%,–

SMILES,growth (T-47D breast),growth (BT-549 breast),growth (MDA-MB-435 melanoma),growth (MCF7 breast),growth (HCT-116 colon),growth (HCC-2998 colon),growth (KM12 colon),growth (SW-620 colon)
Clc1cc(Cl)cc(Nc2ccc3c(OCCCN4CCOCC4)cccc3n2)c1,60.4%,72.7%,57.4%,21.6%,27.5%,36.7%,-51.2% (active),–
NCCNc1nc(-c2ccccc2)nc2nc(-c3ccccc3)oc12,81.7%,97.7%,92.2%,81.2%,54.7%,98.6%,98.8%,–
COc1ccc2c(c1)c(-c1nc(-c3c[nH]c4ncccc34)cs1)cn2C,41.4%,72.8%,–,14.9%,56.7%,83.1%,24%,83.3%
C[N+](C)(CCCCCC[N+](C)(C)C1c2ccccc2-c2ccccc21)C1c2ccccc2-c2ccccc21,108%,117%,–,103%,101%,110%,111%,106%
CN1CCN(CCOc2ccc(-c3cnc4c(-c5cccc(F)c5)cnn4c3)cc2)CC1,56.9%,92.8%,-47.8% (active),37.4%,23.9%,63.2%,11.4%,–
COc1ccc2[nH]c(-c3ccc(Cl)cc3)cc(=O)c2c1,116%,92.9%,–,91.4%,102%,100%,98.8%,98.2%
C[C@]12CC[C@@H]3c4ccc(O)cc4CC[C@H]3[C@@H]1C[C@H](O)[C@@H]2O,128%,95.2%,92.5%,108%,92.8%,107%,-72.2% (active),–
COc1ccc2c(c1)C/C(=C\c1cc(-c3ccc4c(c3)OCO4)n[nH]1)C2=O,23%,93.9%,93%,34.8%,93.3%,105%,85.7%,–
Brc1ccc(Cn2nnnc2-c2ccn(-c3ccccc3)n2)cc1,57.7%,76.8%,85%,77.7%,49.4%,80.1%,80.6%,–
C(=C\c1c[nH]c2ccccc12)/c1ccc2ccccc2n1,68.4%,68.8%,93%,63.7%,65.9%,97.8%,52.4%,–
CN(C)CCCC1(c2ccc(F)cc2)OCc2cc(-c3ccc(C(F)(F)F)nc3)ccc21 (stereo not drawn),66.5%,94.7%,–,56.7%,58.4%,31.8%,80.2%,83.5%
Cc1ccc(NC2CC(=O)N(c3c(C)cc(C)cc3C)C2=O)c(C)c1 (stereo not drawn),99.4%,–,103%,92.9%,105%,112%,102%,101%
C=C(C)[C@@H]1CC[C@]2(C(=O)N3CCCNCC3)CC[C@]3(C)[C@H](CC[C@@H]4[C@@]5(C)CCC(=O)C(C)(C)[C@@H]5CC[C@]43C)[C@@H]12,83.9%,93.6%,–,91.4%,–,103%,98.7%,93.5%
Cc1ccc(Sc2sc(-c3ccccc3)nc2[P+](c2ccccc2)(c2ccccc2)c2ccccc2)cc1,-9.83% (active),-15.4% (active),–,-4.53% (active),-14.3% (active),-11.2% (active),-37.6% (active),8.24% (active)
O=[N+]([O-])c1cc(S(=O)(=O)c2ccc(F)c([N+](=O)[O-])c2)ccc1F,95.8%,107%,–,58.5%,–,112%,80.2%,48%
Nc1nc(N)c2nc3c(nc2n1)CCCCCCCCCC3,82.1%,74.5%,–,46.2%,21.4%,39.2%,61.4%,34.3%
CC(Cc1ccco1)C(=O)NC(N)=O (stereo not drawn),114%,–,105%,102%,106%,105%,105%,104%

# From PubChem BioAssay (NCI)
